This note sets out measurements from PubChem BioAssay (EPA / NIEHS).

Active and inactive are the calls of the source. The calls were made as follows: active = hit-call score of the fitted dose curve at least 0.9, where 1 is the maximum; inactive = score below 0.9.

This assay in a line: ATG_Oct_MLP_CIS: Attagene CIS-FACTORIAL HepG2 Assay for human Octamer-Binding Transcription Factor (Oct) (AID 2282993). The conditions noted are these: HepG2 Attagene cis-factorial Oct reporter, mRNA; actives raise or lower the signal. The essentials:
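HepG2, transient MRTU transfection, cis promoter elements; 24 h dosing; RT-PCR/CE fluorescence read-out of reporter mRNA; fit both directions vs DMSO.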
Take `OCCCc1cccnc1`: the call was inactive.

Turning to `OC(O)C(F)(F)C(F)(F)F`, the outcome was inactive.

Turning to `Brc1nc2ccccc2s1`, the compound was called inactive.

For `N#Cc1ccccc1O`, the compound was classed as inactive.

As for `COC(F)(C(F)F)C(F)(F)F` (stereo not drawn), the result was inactive.

With `Nc1cccnc1N`, the outcome was inactive.

As for `CC(C)(C)c1cc(CCC(=O)OCC(COC(=O)CCc2cc(C(C)(C)C)c(O)c(C(C)(C)C)c2)(COC(=O)CCc2cc(C(C)(C)C)c(O)c(C(C)(C)C)c2)COC(=O)CCc2cc(C(C)(C)C)c(O)c(C(C)(C)C)c2)cc(C(C)(C)C)c1O`, the outcome was inactive.

Consider `Nc1c(Br)cc([N+](=O)[O-])cc1Br`, for which the compound was called inactive.

`OCCCCC(F)(F)C(F)(F)C(F)(F)C(F)(F)F`: the result was inactive.

Take `CCC(Cc1c(I)cc(I)c(N)c1I)C(=O)O` (stereo not drawn): the compound was classed as inactive.

Take `CCC/C=C/CO`: the result was inactive.

As to `CCOCN(C(=O)CS(=O)(=O)O)c1c(C)cccc1CC`, the compound was called inactive.

With `O=C(Cl)c1ccc(Cl)cc1Cl`, the call was inactive.

`C[C@]12CC[C@H]3C(=CCc4cc(O)ccc43)[C@@H]1CCC2=O`: the call was inactive.

For the compound `O=C1C=CC(=O)N1c1ccc(Cc2ccc(N3C(=O)C=CC3=O)cc2)cc1`, the result was inactive.

On to `CN(N=O)C(=O)N[C@@H]1[C@@H](O)[C@H](O)[C@@H](CO)O[C@@H]1O`, for which the outcome was inactive.

For the compound `O=C1c2c(O)ccc(Nc3ccc(CCO)cc3)c2C(=O)c2c([N+](=O)[O-])ccc(O)c21`, the call was inactive.

On to `Nc1cc([N+](=O)[O-])cc(Cl)c1O`, for which the compound was classed as inactive.

As for `CC(=O)CCC(C)C`, the call was inactive.

Turning to `CCOC(=O)CC(=O)C(F)(F)C(F)(F)F`, the result was inactive.

Turning to `O=S(=O)(O)CCC(F)(F)C(F)(F)C(F)(F)C(F)(F)F`, the compound was classed as inactive.

On to `CC(C)=CCCC(C)O` (stereo not drawn), for which the compound was classed as inactive.

Regarding `CCc1cc(Cc2cc(CC)c(N)c(CC)c2)cc(CC)c1N`, the AC50 is 41.9 µM (active).

`CCN=c1cc2oc3cc(NCC)c(C)cc3c(-c3ccccc3C(=O)OCC)c-2cc1C`: the half-maximal activity concentration (AC50) was 7.4 µM (active).

On to `Cc1ccc2c(c1)OCC(=O)CO2`, for which the compound was classed as inactive.

On to `CCn1c2ccccc2c2ccccc21`, for which the AC50 is 100 µM (active).

Take `CCCCCCCCn1sc(Cl)c(Cl)c1=O`: the call was inactive.

Consider `O=S(=O)(O)c1ccc(Cl)cc1`, for which the result was inactive.

Consider `Cc1ccc(S(=O)(=O)C(I)I)cc1`, for which the AC50 is 8.98 µM (active).

In the case of `CC(=O)c1ccccc1N`, the outcome was inactive.

`NC(=O)C(F)(F)C(F)(F)C(F)(F)F`: the outcome was inactive.

Consider `Cc1cnccn1`, for which the result was inactive.

Take `CSc1ccc(O)cc1C`: the compound was called inactive.

Regarding `CN(C)C(C)(C)CO`, the outcome was inactive.

Take `COCCC(=O)OC`: the outcome was inactive.

On to `C=C(C)CCCC`, for which the result was inactive.

As to `CCOC(=O)CCC(C)=O`, the compound was classed as inactive.

In the case of `Cc1ccc([N+](=O)[O-])c(C)c1`, the outcome was inactive.
